This passage reports binding signal results from PMC7862700, “An all-to-all approach to the identification of sequence-specific readers for epigenetic DNA modifications on cytosine”.

Holding throughout (test): DAPPL (digital affinity profiling via proximity ligation, sequencing); 10 mM Tris-HCl pH 7.5, 50 mM NaCl, 1 mM DTT, 4% glycerol, room temperature, 30 min; GST-TFs on glutathione beads, 16-mer random dsDNA library, 0.1% formaldehyde crosslink after washing; high values mean tight binding
For one assay, the target named is T1, FEV (Homo sapiens, UniProt Q99581 1-238).
T1 sequence: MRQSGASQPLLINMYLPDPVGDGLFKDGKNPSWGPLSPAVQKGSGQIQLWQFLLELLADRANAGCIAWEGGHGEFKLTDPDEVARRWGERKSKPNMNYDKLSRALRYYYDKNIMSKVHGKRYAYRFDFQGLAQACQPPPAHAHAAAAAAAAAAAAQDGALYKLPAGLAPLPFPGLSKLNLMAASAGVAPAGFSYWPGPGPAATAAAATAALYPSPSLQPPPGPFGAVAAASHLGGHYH
Particulars: protein: recombinant; tags: N-terminal GST; dsDNA, one strand shown. The essentials:
(§1)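 In yeast, human transcription factors were expressed with a GST fusion, then pulled down on glutathione beads and given DNA barcodes. Pooled with a tag-only sample, they were exposed to 200 nmole of a 16-mer random double-stranded DNA library (Tris/NaCl/DTT/glycerol buffer, room temperature, 30 min), washed, crosslinked with 0.1% formaldehyde, proximity-ligated using BsaI/T4 ligase for 1 h at 37 °C, PCR-amplified and read on an Illumina NextSeq500. Each hexamer's frequency of reads for a factor, divided by the matching frequency for the tag-only sample, gives the binding signal.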

A further assay has as its target ETV5 (Homo sapiens, UniProt P41161 1-510). As to conditions: protein: recombinant; tags: N-terminal GST; dsDNA, one strand shown. The essentials: as §1
In a further assay the target is HSF1 (Homo sapiens, UniProt Q00613 1-529). As to conditions: protein: recombinant; tags: N-terminal GST; chain copies: 3; dsDNA, one strand shown. The essentials:
as §1

A further assay deals with T2, SPIC (Homo sapiens, UniProt Q8N5J4 1-248).
T2 sequence: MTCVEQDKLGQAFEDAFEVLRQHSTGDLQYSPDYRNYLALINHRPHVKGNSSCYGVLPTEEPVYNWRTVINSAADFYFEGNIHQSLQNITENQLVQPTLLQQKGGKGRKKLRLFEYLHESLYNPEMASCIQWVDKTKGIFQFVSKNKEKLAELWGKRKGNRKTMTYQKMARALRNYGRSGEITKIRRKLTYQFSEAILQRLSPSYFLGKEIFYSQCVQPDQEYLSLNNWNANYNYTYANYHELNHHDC
As to conditions: protein: recombinant; tags: N-terminal GST; dsDNA, one strand shown. The essentials: as §1

The next assay deals with ELF4 (Homo sapiens, UniProt Q99607 1-663). As to conditions: protein: recombinant; tags: N-terminal GST; dsDNA, one strand shown. In short, it runs like this: as §1
Chain of ELF4 (Q99607 whole entry): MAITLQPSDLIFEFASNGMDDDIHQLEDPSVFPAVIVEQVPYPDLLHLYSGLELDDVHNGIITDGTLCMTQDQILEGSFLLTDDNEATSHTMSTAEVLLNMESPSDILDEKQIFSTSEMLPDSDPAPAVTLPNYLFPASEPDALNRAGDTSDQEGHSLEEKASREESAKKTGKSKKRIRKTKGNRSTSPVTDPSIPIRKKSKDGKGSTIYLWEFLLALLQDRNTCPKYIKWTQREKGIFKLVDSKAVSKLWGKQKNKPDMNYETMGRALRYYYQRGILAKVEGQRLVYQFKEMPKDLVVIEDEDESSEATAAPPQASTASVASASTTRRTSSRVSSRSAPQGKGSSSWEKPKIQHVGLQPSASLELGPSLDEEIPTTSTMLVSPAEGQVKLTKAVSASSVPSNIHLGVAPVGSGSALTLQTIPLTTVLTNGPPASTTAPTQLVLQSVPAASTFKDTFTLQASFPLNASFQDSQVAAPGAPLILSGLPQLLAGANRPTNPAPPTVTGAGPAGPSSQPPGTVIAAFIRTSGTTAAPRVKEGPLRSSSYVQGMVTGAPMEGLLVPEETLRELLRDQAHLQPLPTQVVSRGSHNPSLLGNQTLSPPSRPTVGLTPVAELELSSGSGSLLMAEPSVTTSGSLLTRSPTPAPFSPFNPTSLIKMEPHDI
For a further assay, the target named is T3, ELK4 (Homo sapiens, UniProt P28324-2 1-405).
T3 sequence: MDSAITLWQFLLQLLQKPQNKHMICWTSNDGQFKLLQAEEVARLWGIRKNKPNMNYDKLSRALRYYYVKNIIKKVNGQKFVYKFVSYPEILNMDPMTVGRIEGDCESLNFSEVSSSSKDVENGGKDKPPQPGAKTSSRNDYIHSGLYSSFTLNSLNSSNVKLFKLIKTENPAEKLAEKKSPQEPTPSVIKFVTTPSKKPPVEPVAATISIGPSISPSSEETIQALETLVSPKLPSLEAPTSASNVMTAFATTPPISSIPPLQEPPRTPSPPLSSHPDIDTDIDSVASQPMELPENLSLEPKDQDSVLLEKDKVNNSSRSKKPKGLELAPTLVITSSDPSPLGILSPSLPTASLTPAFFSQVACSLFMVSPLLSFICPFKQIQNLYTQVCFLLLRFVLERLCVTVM
As to conditions: protein: recombinant; tags: N-terminal GST; dsDNA, one strand shown. In short, it runs like this:
as §1

For the next assay, the target named is T4, ETV2 (Homo sapiens, UniProt O00321 1-342).
T4 sequence: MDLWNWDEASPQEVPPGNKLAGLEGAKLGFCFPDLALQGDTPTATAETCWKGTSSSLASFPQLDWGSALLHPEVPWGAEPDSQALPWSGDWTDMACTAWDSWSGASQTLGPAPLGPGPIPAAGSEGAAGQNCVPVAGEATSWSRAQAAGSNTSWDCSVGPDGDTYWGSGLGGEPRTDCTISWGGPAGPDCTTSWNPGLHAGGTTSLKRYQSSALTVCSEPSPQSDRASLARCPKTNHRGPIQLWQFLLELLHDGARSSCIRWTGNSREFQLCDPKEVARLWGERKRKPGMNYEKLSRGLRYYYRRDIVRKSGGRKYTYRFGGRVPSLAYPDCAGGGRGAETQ
As to conditions: protein: recombinant; tags: N-terminal GST; dsDNA, one strand shown. The essentials:
as §1

The target in a further assay is T5, ELF3 (Homo sapiens, UniProt P78545 1-371).
T5 sequence: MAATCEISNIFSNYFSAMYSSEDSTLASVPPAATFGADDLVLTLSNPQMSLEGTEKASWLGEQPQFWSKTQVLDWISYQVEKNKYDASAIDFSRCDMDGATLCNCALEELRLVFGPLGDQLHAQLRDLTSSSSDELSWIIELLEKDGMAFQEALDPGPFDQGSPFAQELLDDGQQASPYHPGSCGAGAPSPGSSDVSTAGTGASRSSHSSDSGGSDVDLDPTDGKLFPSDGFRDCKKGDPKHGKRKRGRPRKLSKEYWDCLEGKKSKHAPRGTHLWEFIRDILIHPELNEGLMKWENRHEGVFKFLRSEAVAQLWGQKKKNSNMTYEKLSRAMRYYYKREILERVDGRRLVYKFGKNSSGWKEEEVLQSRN
As to conditions: protein: recombinant; tags: N-terminal GST; dsDNA, one strand shown. The essentials: as §1

The target in the next assay is CRX (Homo sapiens, UniProt O43186 1-299). Particulars: protein: recombinant; tags: N-terminal GST; dsDNA, one strand shown. The essentials:
as §1

For another assay, the target named is ETV1 (Homo sapiens, UniProt P50549 1-477). As to conditions: protein: recombinant; tags: N-terminal GST; dsDNA, one strand shown. In short, it runs like this: as §1
Chain of ETV1 (P50549 whole entry): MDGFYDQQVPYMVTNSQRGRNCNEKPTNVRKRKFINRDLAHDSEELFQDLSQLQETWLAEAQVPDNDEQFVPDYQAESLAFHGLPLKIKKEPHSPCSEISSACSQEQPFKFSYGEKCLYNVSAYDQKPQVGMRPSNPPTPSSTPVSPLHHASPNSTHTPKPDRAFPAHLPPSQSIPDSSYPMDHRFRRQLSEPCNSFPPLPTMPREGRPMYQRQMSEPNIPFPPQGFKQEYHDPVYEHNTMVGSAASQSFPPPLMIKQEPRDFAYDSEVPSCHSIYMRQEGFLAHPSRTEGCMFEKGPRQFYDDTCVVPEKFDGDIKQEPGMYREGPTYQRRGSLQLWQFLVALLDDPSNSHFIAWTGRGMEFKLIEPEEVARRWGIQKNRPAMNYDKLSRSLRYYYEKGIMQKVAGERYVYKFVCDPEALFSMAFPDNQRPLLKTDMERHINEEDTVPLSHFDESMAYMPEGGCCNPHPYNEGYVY

Chain of HSF1 (Q00613 whole entry): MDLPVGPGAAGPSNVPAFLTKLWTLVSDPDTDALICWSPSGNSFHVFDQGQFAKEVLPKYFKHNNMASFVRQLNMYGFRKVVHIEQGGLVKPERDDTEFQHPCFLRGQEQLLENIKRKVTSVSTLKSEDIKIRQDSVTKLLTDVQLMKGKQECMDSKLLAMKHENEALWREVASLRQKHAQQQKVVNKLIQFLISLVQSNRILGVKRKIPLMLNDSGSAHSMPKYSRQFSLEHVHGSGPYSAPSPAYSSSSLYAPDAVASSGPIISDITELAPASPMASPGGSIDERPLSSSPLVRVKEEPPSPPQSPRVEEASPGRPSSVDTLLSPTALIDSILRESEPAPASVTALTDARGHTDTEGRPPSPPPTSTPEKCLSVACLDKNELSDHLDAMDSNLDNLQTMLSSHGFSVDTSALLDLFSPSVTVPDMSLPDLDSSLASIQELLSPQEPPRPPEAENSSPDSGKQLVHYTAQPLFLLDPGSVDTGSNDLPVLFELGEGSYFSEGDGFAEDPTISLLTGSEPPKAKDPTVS
Chain of ETV5 (P41161 whole entry): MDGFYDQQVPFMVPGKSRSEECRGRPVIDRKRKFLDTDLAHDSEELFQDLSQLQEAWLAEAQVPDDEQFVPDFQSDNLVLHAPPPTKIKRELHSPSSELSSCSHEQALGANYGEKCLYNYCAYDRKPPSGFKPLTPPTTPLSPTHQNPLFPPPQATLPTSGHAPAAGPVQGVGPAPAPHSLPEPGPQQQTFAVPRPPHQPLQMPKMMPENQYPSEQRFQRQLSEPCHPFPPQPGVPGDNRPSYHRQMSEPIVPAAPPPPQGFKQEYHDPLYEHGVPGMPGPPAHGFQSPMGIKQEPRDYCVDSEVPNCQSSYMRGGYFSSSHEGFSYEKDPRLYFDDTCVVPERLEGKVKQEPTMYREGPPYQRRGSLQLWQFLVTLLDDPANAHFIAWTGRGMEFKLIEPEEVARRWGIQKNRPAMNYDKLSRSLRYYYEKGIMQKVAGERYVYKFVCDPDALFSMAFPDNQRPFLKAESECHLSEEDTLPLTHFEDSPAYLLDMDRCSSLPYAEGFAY
Chain of CRX (O43186 whole entry): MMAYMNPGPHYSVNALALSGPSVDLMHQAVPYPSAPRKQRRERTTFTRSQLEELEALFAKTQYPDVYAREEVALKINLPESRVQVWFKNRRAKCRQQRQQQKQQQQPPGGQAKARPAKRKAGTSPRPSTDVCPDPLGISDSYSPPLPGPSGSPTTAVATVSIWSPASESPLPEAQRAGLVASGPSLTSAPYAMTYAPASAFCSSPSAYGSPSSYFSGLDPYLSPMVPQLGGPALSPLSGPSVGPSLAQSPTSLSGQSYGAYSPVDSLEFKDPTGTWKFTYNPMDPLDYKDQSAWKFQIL

In the case of GCCTTG, the binding signal is 1.13 fold enrichment (6-mer frequency, TF over GST control) with FEV; 1.34 fold enrichment (6-mer frequency, TF over GST control) with ETV5; 1.06 fold enrichment (6-mer frequency, TF over GST control) in the assay with HSF1; 1.31 fold enrichment (6-mer frequency, TF over GST control) with SPIC; 1.21 fold enrichment (6-mer frequency, TF over GST control) in the assay with ELF4; 1.17 fold enrichment (6-mer frequency, TF over GST control) with ELK4. In addition, the binding signal is 1.09 fold enrichment (6-mer frequency, TF over GST control) in the assay with ETV2; 1.23 fold enrichment (6-mer frequency, TF over GST control) with ELF3; 1.05 fold enrichment (6-mer frequency, TF over GST control) with CRX; 1.18 fold enrichment (6-mer frequency, TF over GST control) with ETV1.
On to ACTCGT, for which the binding signal with FEV was 1.2 fold enrichment (6-mer frequency, TF over GST control); with ETV5, 1.22 fold enrichment (6-mer frequency, TF over GST control); with HSF1, 1.14 fold enrichment (6-mer frequency, TF over GST control); with SPIC, 1.16 fold enrichment (6-mer frequency, TF over GST control); with ELF4, 1.3 fold enrichment (6-mer frequency, TF over GST control); with ELK4, 1.28 fold enrichment (6-mer frequency, TF over GST control). Moreover, the binding signal with ETV2 was 1.21 fold enrichment (6-mer frequency, TF over GST control); with ELF3, 1.25 fold enrichment (6-mer frequency, TF over GST control); in the assay with CRX, 1.08 fold enrichment (6-mer frequency, TF over GST control); with ETV1, 1.13 fold enrichment (6-mer frequency, TF over GST control).
Take CGTATA: the binding signal is 1.04 fold enrichment (6-mer frequency, TF over GST control) with FEV; 1.15 fold enrichment (6-mer frequency, TF over GST control) with ETV5; 1.03 fold enrichment (6-mer frequency, TF over GST control) with HSF1; 1.19 fold enrichment (6-mer frequency, TF over GST control) with SPIC; 1.13 fold enrichment (6-mer frequency, TF over GST control) with ELF4; 1.07 fold enrichment (6-mer frequency, TF over GST control) in the assay with ELK4. In addition, the binding signal in the assay with ETV2 was 1.12 fold enrichment (6-mer frequency, TF over GST control); with ELF3 it was 1.24 fold enrichment (6-mer frequency, TF over GST control); in the assay with CRX it was 1.07 fold enrichment (6-mer frequency, TF over GST control); with ETV1, 1.19 fold enrichment (6-mer frequency, TF over GST control).
Turning to CGATTA, the binding signal is 1.09 fold enrichment (6-mer frequency, TF over GST control) with FEV; 1.08 fold enrichment (6-mer frequency, TF over GST control) with ETV5; 2.19 fold enrichment (6-mer frequency, TF over GST control) in the assay with HSF1; 1.12 fold enrichment (6-mer frequency, TF over GST control) with SPIC; 1.14 fold enrichment (6-mer frequency, TF over GST control) with ELF4; 1.18 fold enrichment (6-mer frequency, TF over GST control) with ELK4. The binding signal with ETV2 is 1.13 fold enrichment (6-mer frequency, TF over GST control); in the assay with ELF3, 1 fold enrichment (6-mer frequency, TF over GST control); in the assay with CRX, 3.25 fold enrichment (6-mer frequency, TF over GST control); with ETV1 it was 1.13 fold enrichment (6-mer frequency, TF over GST control).
Turning to CTGAAC, the binding signal in the assay with FEV is 1.35 fold enrichment (6-mer frequency, TF over GST control); in the assay with ETV5, 1.41 fold enrichment (6-mer frequency, TF over GST control); with HSF1, 1.33 fold enrichment (6-mer frequency, TF over GST control); with SPIC it was 1.31 fold enrichment (6-mer frequency, TF over GST control); in the assay with ELF4, 1.3 fold enrichment (6-mer frequency, TF over GST control); with ELK4, 1.44 fold enrichment (6-mer frequency, TF over GST control). In addition, the binding signal with ETV2 is 1.35 fold enrichment (6-mer frequency, TF over GST control); with ELF3 it was 1.44 fold enrichment (6-mer frequency, TF over GST control); with CRX, 1.23 fold enrichment (6-mer frequency, TF over GST control); with ETV1 it was 1.43 fold enrichment (6-mer frequency, TF over GST control).
Consider AAATGT, for which the binding signal with FEV is 1.27 fold enrichment (6-mer frequency, TF over GST control); with ETV5, 1.28 fold enrichment (6-mer frequency, TF over GST control); in the assay with HSF1, 1.19 fold enrichment (6-mer frequency, TF over GST control); with SPIC, 1.25 fold enrichment (6-mer frequency, TF over GST control); with ELF4, 1.27 fold enrichment (6-mer frequency, TF over GST control); with ELK4, 1.4 fold enrichment (6-mer frequency, TF over GST control). The binding signal was 1.36 fold enrichment (6-mer frequency, TF over GST control) in the assay with ETV2; 1.54 fold enrichment (6-mer frequency, TF over GST control) with ELF3; 1.04 fold enrichment (6-mer frequency, TF over GST control) with CRX; 1.39 fold enrichment (6-mer frequency, TF over GST control) with ETV1.
As to CTATAT, the binding signal with FEV is 1.44 fold enrichment (6-mer frequency, TF over GST control); with ETV5, 1.41 fold enrichment (6-mer frequency, TF over GST control); with HSF1, 1.23 fold enrichment (6-mer frequency, TF over GST control); in the assay with SPIC, 1.47 fold enrichment (6-mer frequency, TF over GST control); in the assay with ELF4 it was 1.41 fold enrichment (6-mer frequency, TF over GST control); in the assay with ELK4, 1.71 fold enrichment (6-mer frequency, TF over GST control). The binding signal with ETV2 was 1.22 fold enrichment (6-mer frequency, TF over GST control); in the assay with ELF3, 1.33 fold enrichment (6-mer frequency, TF over GST control); with CRX, 1.3 fold enrichment (6-mer frequency, TF over GST control); in the assay with ETV1 it was 1.39 fold enrichment (6-mer frequency, TF over GST control).
For CTTTGA, the binding signal with FEV was 1.14 fold enrichment (6-mer frequency, TF over GST control); in the assay with ETV5, 1.18 fold enrichment (6-mer frequency, TF over GST control); with HSF1, 1.21 fold enrichment (6-mer frequency, TF over GST control); with SPIC, 1.4 fold enrichment (6-mer frequency, TF over GST control); in the assay with ELF4, 1.24 fold enrichment (6-mer frequency, TF over GST control); with ELK4 it was 1.41 fold enrichment (6-mer frequency, TF over GST control). Further, the binding signal with ETV2 is 1.27 fold enrichment (6-mer frequency, TF over GST control); with ELF3 it was 1.16 fold enrichment (6-mer frequency, TF over GST control); with CRX, 1.23 fold enrichment (6-mer frequency, TF over GST control); with ETV1, 1.21 fold enrichment (6-mer frequency, TF over GST control).
